MEKK2 WT-MEK5 = raises or lowers MEK5 binding to wildtype human MEKK2 PB1 domain | bead flow cytometry, Alexa488-MEK5 binding to MEKK2 WT; actives lie on both sides | binding response (% of control), % at 10 µM | 290,000 compounds, 1.1% hits | AID 1531; in the data active means binding response below about 67% or above about 130%
Pf gamet viab = P. falciparum stage V gametocyte viability inhibition; P. falciparum stage V gametocytes, ATP luminescence, 24 h; inhibition, % at 10.9 µM; 150,000 compounds, 0.065% hits;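 active means inhibition above the mean plus 3 SD of compounds within the control limits, set per campaign, cut at about 38% in these data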
Arbovirus inh = arbovirus infection inhibition. arbovirus infection cell-based antiviral screen. inhibition, % at 10 µM. 200,000 compounds, 0.37% hits. AID 1251; in the data active means inhibition above about 30%
MEKK3 PB1 HTS = modulators (inhibitors or enhancers) of MEK5 binding to human MEKK3 PB1 domain; binding response (% of control), % at 10 µM; bead-based flow cytometry, Alexa488-MEK5 binding to MEKK3; actives lie on both sides; 0 = blocked by unlabeled MEK5, 100 = vehicle; Q99759; 290,000 compounds, 1.4% hits;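 active means binding response more than 3 SD above or below the average of its plate-row segment, actives on both sides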;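 further: Alexa488 bead fluorescence after subtracting the streptavidin-only scavenger bead signal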
Target sequence (Q99759 whole entry, looked up, the tested form may be a part): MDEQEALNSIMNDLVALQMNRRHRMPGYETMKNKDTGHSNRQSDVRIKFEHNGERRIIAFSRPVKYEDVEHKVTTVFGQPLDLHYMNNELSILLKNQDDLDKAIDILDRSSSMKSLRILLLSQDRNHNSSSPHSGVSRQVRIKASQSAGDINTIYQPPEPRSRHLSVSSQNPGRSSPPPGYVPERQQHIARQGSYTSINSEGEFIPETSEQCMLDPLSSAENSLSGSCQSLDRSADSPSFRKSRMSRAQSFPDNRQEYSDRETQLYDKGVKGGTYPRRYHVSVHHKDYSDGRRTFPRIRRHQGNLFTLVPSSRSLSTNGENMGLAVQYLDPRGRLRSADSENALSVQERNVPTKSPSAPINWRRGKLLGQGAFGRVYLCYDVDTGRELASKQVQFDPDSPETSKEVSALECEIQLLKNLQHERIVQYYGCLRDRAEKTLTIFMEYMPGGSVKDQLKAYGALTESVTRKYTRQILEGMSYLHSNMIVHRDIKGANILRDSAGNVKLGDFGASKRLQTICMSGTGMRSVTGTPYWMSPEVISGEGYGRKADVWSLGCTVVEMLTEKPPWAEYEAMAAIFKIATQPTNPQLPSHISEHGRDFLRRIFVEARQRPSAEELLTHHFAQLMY
MEKK2mut PB1 HTS = signal of MEK5 binding to mutant human MEKK2 PB1 domain; bead flow cytometry, Alexa488-MEK5 binding to MEKK2 mutant; percent response, % at 10 µM; 290,000 compounds, 0.35% hits; in the data active means percent response above about 24%, passing the limit was not always enough
MEKK2wt confirm = raises or lowers MEK5 binding to wildtype human MEKK2, retest. shares compounds with MEKK3 PB1 HTS. bead flow cytometry, Alexa488-MEK5 binding to MEKK2 WT; actives lie on both sides. binding response (% of control), % at 10 µM. 5,900 compounds, 2.4% hits; in the data active means binding response below about 16% or above about 210%; inactive means in between
MEKK2mut-MEK5 = signal of MEK5 binding to mutant human MEKK2, retest; percent response, % at 10 µM; bead flow cytometry, Alexa488-MEK5 binding to MEKK2 mutant; shares compounds with MEKK3 PB1 HTS; AID 1893; 5,900 compounds, 2% hits; in the data active means percent response mostly above about 71%, no sharp cut-off; inactive means mostly below about 38%;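 further: higher means compound restores mutant binding toward wildtype level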
MEKK3-MEK5 inh = MEKK3-MEK5 PB1 inhibition, single concentration confirmation | shares compounds with MEKK3 PB1 HTS | bead flow cytometry, Alexa488-MEK5 binding to MEKK3; stronger effect = lower value | binding response (% of control), % at 10 µM | 5,900 compounds, 1.8% hits | AID 1894;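 active means binding response below 72% of control, or above a set upper limit, though filed actives all read lower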
Large screens that a line does not name were inactive (follow-up assays come after a bar, where shown); [ ] = remark or other dose. This is a sample that favours compounds with a hit; in the whole collection about 2.4% have one here.

COc1ccc(CNc2ccc3c(c2)nc(C)n3C)cc1OC	none (no result: Pf gamet viab, Arbovirus inh)
Cc1cccc(C)c1N(CC(=O)NCc1ccco1)C(=O)CNS(=O)(=O)c1ccc(F)cc1	none (no result: Pf gamet viab, Arbovirus inh)
CCOc1ccc(NC(=O)CN2C(=O)c3cccc4cccc2c34)cc1	none (no result: MEKK2 WT-MEK5, Arbovirus inh, MEKK3 PB1 HTS, MEKK2mut PB1 HTS)
Cc1ccc2c(c1)N(CC(=O)N1CCCCC1)C(=O)CO2	none (no result: Pf gamet viab, Arbovirus inh)
COc1cc(Cl)cc2c1Sc1ccccc1/C2=C/CCN(C)C	MEKK2 WT-MEK5 167 (no result: Pf gamet viab) | MEKK2wt confirm inactive | MEKK2mut-MEK5 inactive | MEKK3-MEK5 inh inactive
O=[N+]([O-])c1cc(C(F)(F)F)ccc1NCCNC(=S)Nc1ccc(Cl)cc1	MEKK2 WT-MEK5 139 | MEKK2wt confirm inactive | MEKK2mut-MEK5 inactive | MEKK3-MEK5 inh inactive
Cc1ccc(N(CC(=O)NCCSc2nc3ccccc3s2)S(=O)(=O)c2ccccc2)c(C)c1	MEKK3 PB1 HTS 150 | MEKK2wt confirm inactive | MEKK2mut-MEK5 inactive | MEKK3-MEK5 inh inactive
CC(=O)c1ccc(N=C2C(=O)Nc3ccccc32)cc1	MEKK2 WT-MEK5 20[inhibitor], MEKK3 PB1 HTS 56[inhibitor] (no result: Pf gamet viab, Arbovirus inh) | MEKK2wt confirm inactive | MEKK2mut-MEK5 inactive | MEKK3-MEK5 inh inactive
CCOC(=O)/C(=C/c1ccc(OC(=O)c2ccncc2)cc1)C(C)=O	none
Cc1nnc(NC(=O)CSc2nnc(CC(=O)Nc3ccccc3Cl)n2C)s1	none (no result: Pf gamet viab, Arbovirus inh)
COc1nc(-c2ccccc2)ccc1-c1noc(COc2ccccc2)n1	MEKK3 PB1 HTS 132 (no result: Pf gamet viab) | MEKK2wt confirm inactive | MEKK2mut-MEK5 inactive | MEKK3-MEK5 inh inactive
COc1ccccc1NC(=O)COC(=O)c1ccccc1OCC(=O)Nc1ccc(SC(F)F)cc1	none
O=S(=O)(Nc1nnc(C2CC2)s1)c1ccccc1	none (no result: Pf gamet viab, Arbovirus inh)
CCn1cc(/C=C(\NC(=O)c2ccccc2)C(=O)N2CCOCC2)c2ccccc21	none (no result: Pf gamet viab, Arbovirus inh)
CCCCCCCC(=O)NNC(=O)CC(=O)Nc1ccccc1C(=O)O	none
N#C/C(=C\c1cc2ccccc2nc1N1CCCCC1)C(N)=O	Arbovirus inh 35
C=CCN1c2ccccc2[C@]23C[C@@H](C(=O)OC)N(C(=O)c4cc(C)oc4C)C2=NC(C(=O)OC)=C(C(=O)OC)[C@H]13	MEKK2 WT-MEK5 147.0 (no result: Pf gamet viab, Arbovirus inh) | MEKK2wt confirm inactive | MEKK2mut-MEK5 inactive | MEKK3-MEK5 inh inactive
COCCn1c(-c2ccc(Cl)cc2)nc2c(c(=O)c3ccccc3n2C)c1=O	none
COc1cc2ncnc(NCc3cccc(Cl)c3)c2cc1OC	MEKK2 WT-MEK5 138
CCc1ccc(Nc2n[n+](-c3ccccc3)c(-c3ccc(SC)cc3)s2)cc1	MEKK2 WT-MEK5 195, MEKK2mut PB1 HTS 35 (no result: Pf gamet viab, Arbovirus inh) | MEKK2wt confirm inactive | MEKK2mut-MEK5 inactive | MEKK3-MEK5 inh inactive
CC(=Nc1ccccc1)C1=C(O)CCCC1=O	MEKK3 PB1 HTS 136 | MEKK2wt confirm inactive | MEKK2mut-MEK5 inactive | MEKK3-MEK5 inh inactive
COc1ccccc1C1=CN(Cc2ccccc2)CCC1=O	none (no result: MEKK2 WT-MEK5, Arbovirus inh, MEKK3 PB1 HTS, MEKK2mut PB1 HTS)
COC(=O)CSC1=C(C#N)C(c2ccc(C(C)C)cc2)CC(=O)N1 (centres undefined)	none (no result: Pf gamet viab)
CC(C)(C)C(=O)Nc1nnc(SCc2ccc(F)cc2)s1	none
CN1CCCC1CCNc1ccc2sc3ccccc3c(=O)c2c1 (centres undefined)	none (no result: Arbovirus inh)
N=c1n(CCN2CCCCC2)c2ccccc2n1CC(O)c1cccc(Br)c1 (centres undefined)	none (no result: Pf gamet viab)
CCOc1ccc(S(=O)(=O)N2CCCC2)cc1	Pf gamet viab 40
COC/C=C/C1=CC2=CC(=O)C(C)(OC(=O)c3cnc4ccccc4n3)C(=O)C2=CN1c1ccccc1 (centres undefined)	none (no result: Arbovirus inh)
